MLLE-PAM2 inh = blocks PAM2 peptide binding to the PABP1 MLLE domain. P11940. GST-MLLE / FITC-PAM2 fluorescence polarization. inhibition, % at 20 µM. hit rate 0.36% among 360,000; in the data active means inhibition above about 35%, passing the limit was not always enough;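 further: plate controls were DMSO wells with GST-MLLE for no effect and wells lacking GST-MLLE protein for full effect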
Target sequence (P11940 whole entry, looked up, the tested form may be a part): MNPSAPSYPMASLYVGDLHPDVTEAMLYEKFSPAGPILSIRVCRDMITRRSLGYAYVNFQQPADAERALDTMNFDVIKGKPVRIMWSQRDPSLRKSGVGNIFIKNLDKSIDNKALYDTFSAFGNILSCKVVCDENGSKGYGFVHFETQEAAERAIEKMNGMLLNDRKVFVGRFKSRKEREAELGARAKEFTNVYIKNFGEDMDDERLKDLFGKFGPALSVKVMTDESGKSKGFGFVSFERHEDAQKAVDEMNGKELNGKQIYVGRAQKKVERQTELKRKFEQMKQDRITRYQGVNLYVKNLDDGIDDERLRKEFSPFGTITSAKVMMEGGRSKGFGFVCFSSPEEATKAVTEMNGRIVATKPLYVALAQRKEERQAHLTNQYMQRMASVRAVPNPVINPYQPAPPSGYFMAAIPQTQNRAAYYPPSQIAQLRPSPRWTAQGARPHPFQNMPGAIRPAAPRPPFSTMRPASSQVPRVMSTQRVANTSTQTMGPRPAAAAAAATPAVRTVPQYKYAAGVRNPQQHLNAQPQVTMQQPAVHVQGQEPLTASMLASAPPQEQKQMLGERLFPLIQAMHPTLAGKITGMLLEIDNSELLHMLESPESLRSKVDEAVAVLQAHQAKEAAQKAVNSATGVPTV
PHOSPHO1 inh = inhibitors of human PHOSPHO1 phosphatase; AID 1565; inhibition, % at 13.3 µM; Q8TCT1; hit rate 1.1% among 290,000; recombinant PHOSPHO1, absorbance phosphatase assay; in the data active means inhibition above about 60%
A3A deaminase = inhibitors of human APOBEC3A DNA deaminase | P31941 | recombinant A3A, FAM/TAMRA ssDNA deamination fluorescence | inhibition, % at 20 µM | hit rate 0.41% among 330,000 | AID 493011;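 active means at least 40% inhibition at 20 µM here, with at most 30% in a related deaminase screen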;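 further: plate controls were A3A with DMSO for no effect and wells lacking A3A enzyme for full effect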
eIF4H inh = inhibitors of RNA binding by human eIF4H | Q15056 | eIF4H fluorescence polarization binding assay | inhibition, % at 35 µM | hit rate 0.94% among 290,000;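 further: calls also rest on retests at 20 µM and on dose response follow-up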
PABP FP inh = blocks human PABP binding to poly(A) RNA. P11940. fluorescence polarization. calls only at 35 µM. hit rate 1% among 290,000;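 further: calls also rest on retests at 20 µM and on dose response follow-up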
A3G deaminase = APOBEC3G (human) deaminase inhibition; Q9HC16; recombinant A3G, ssDNA deamination FAM/TAMRA fluorescence; inhibition, % at 20 µM; hit rate 0.28% among 330,000; AID 493012;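 active means inhibition of at least 40% at 20 µM, with no more than 30% in the related APOBEC3A deaminase screen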;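 further: plate controls were DMSO wells with A3G for no effect and wells lacking A3G enzyme for full effect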
An asterisk follows results filed as active; i = inactive; ? = inconclusive; . = not tested or not shown; + = active, no number; ! = not confirmed by another sample. A selection: hits, their analogues and other compounds. The true share with any hit is near 2.6%. Unless noted, how the calls were made is not given here.

SMILES | MLLE-PAM2 inh | PHOSPHO1 inh | A3A deaminase | eIF4H inh | PABP FP inh | A3G deaminase
COc1ccc(NC(=S)NNC(=O)c2ccco2)c(OC)c1 | -4.9 | 4.5 | -2.3 | -1.2 | i | -4.1
CC(/C=N/n1c(-c2ccccc2)n[nH]c1=S)=C\c1ccco1 | 0.6 | 84.2* | -1.8 | 35.7 | i | 35.6
CCCCn1c(-c2csc3c2CCCC3)n[nH]c1=S | . | 99.7* | -4.5 | -4.1 | i | 13.8
NS(=O)(=O)c1ccc(NC(=S)NC(=O)/C=C/c2ccco2)cc1 | 3.8 | -12.0 | 22.1 | 85.3* | i | 6.4
Cc1ccccc1NC(=O)COC(=O)CCc1ccccc1 | 0.5 | 20.5 | 0.6 | 13.9 | i | -5.2
CC1CCN(S(=O)(=O)c2ccc(N/N=C(/C#N)C(N)=O)cc2)CC1 | 8.3 | 76.7* | -3.7 | 5.7 | i | -6.6
Cc1ccc([C@H]2N[C@]3(CCCN(Cc4ccc(Br)cc4)C3=O)[C@H]3C(=O)N(C)C(=O)[C@@H]23)cc1 | 14.2 | . | . | . | . | .
CCNc1sc(C(=O)c2cccs2)c(N)c1-c1nc2ccccc2s1 | 1.4 | -3.5 | 1.7 | 30.0 | i | 5.3
COc1ccc(NC(=O)CC2Sc3ncnn3C2=O)cc1 (stereo not given) | 43.1* | -17.3 | 5.0 | -15.9 | i | 26.0
CN(C(=O)CSc1nc2ccccc2o1)C1CCCCC1 | 12.9 | . | -1.0 | . | . | -6.1
O=C(O)c1ccccc1N=Nc1ccc(O)cc1 | 41.4* | . | -1.9 | . | . | -3.2
CCOC(=O)COc1nc(-c2ccco2)cc(-c2ccco2)c1C#N | -30.4 | 12.3 | 6.6 | 88.8* | + | 2.7
CCn1c(COc2ccccc2)nnc1SCC(=O)CC(=O)Nc1ccccc1OC | -41.3 | 92.1* | -0.7 | 9.7 | i | -3.6
COc1ccc(CNC(=O)COC(=O)c2cc(-c3ccco3)nc3ccccc23)cc1 | . | 23.7 | . | 89.7* | i | .
O=C(NCc1ccc(F)cc1)c1ccc(CNc2c(N3CCOCC3)c(=O)c2=O)cc1 | -0.2 | 60.8* | -0.1 | -3.3 | i | -4.4
CCN1C(=NCCc2ccc(Br)cc2)N[C@@H](c2ccccc2)[C@H](C(=O)OC)[C@H]1C | -84.3 | . | 38.6 | . | . | 8.7
CCOc1ccc(N=c2scc(-c3ccc(OC)cc3)n2CCO)cc1 | -0.9 | -35.3 | -3.2 | -3.6 | i | -5.6
CCCNC(=O)C1(C)CCN(Cc2ccc3ccccc3c2Br)C1 (stereo not given) | 16.6 | . | . | . | . | .
CC12CCC3(CO)COC(c4ccccc4O1)C2C3 (stereo not given) | 12.3 | -13.5 | -5.5 | -2.6 | i | -3.2
O=C1/C(=C/c2ccc(Cl)cc2)NC(=S)N1Cc1cccnc1 | -78.6 | -49.6 | 0.5 | 12.2 | i | 0.5
O=C(Nc1cccn(Cc2ccc(F)cc2)c1=O)NC1CCCCC1 | 0.5 | 5.4 | -6.8 | 3.5 | i | -8.7
Cc1cc(NCC2CCCO2)n2c(nc3ccccc32)c1C#N (stereo not given) | -4.2 | 8.2 | 0.9 | 60.6* | + | 0.4
Cc1ccnc(NC(=O)c2ccc(S(=O)(=O)N3CCC(C)CC3)cc2)c1 | 2.8 | . | -1.1 | . | . | -1.0
O=[N+]([O-])c1ccccc1/C=C/C=N/n1c(-c2cc(-c3ccccc3)n[nH]2)n[nH]c1=S | -119.3 | -69.3 | -3.8 | 41.7 | i | 2.1
O=C(CCCn1c(=O)[nH]c2ccccc2c1=O)NC1CCCCCC1 | -0.7 | 33.4 | -1.0 | -14.7 | i | -1.0
SMILES | MLLE-PAM2 inh | PHOSPHO1 inh | A3A deaminase | eIF4H inh | PABP FP inh | A3G deaminase
CCOCCOC(=O)C1=C(C)Nc2ccc(C)cc2S1 | 31.5 | -10.1 | 3.9 | -1.9 | i | -1.1
CCN(CC(=O)Nc1cc(Cl)ccc1C)C(=O)c1ccc2c(c1)NC(=O)C(C)S2 (stereo not given) | -12.1 | . | 0.7 | . | . | -9.8
Cc1cc(N=NC(=O)c2ccccc2O)c2ccccc2c1O | 14.7 | 69.5* | -1.7 | 22.9 | i | -7.8
CCc1ccc(C(=O)CSc2n[nH]c(C)n2)cc1 | 29.1 | 101.7* | 3.5 | 3.8 | i | -8.2
CCN(CC)c1ccc(SS(=O)(=O)O)cc1 | 43.1*! | 105.8*! | -0.7 | 42.2 | i | 9.7
Cn1c(=O)oc2cc(S(=O)(=O)N3CCN(c4ccc(F)cc4)CC3)ccc21 | -5.6 | -17.3 | -0.6 | 28.1 | i | -6.0
O=c1[nH]c(=S)[nH]c2c1C(c1ccc(Br)cc1)c1c([nH]c(=S)[nH]c1=O)O2 | 37.7 | 43.7 | . | 83.0* | + | .
Cc1ccc(-c2nc(SCC(=O)N(C)c3c(N)n(Cc4ccccc4)c(=O)[nH]c3=O)n[nH]2)cc1 | -9.5 | 19.2 | 2.2 | 105.9* | + | -3.9
Cc1cccc(-c2n[nH]c(=S)n2/N=C/C=C/c2ccco2)c1 | -4.4 | 41.7 | 51.6 | 85.0* | + | 54.0
CCCCCCN1C[C@H](n2cc(-c3ccc(F)cc3)nn2)[C@@H](O)C[C@@H]1c1ccc(Cl)cc1 | -5.6 | . | . | . | . | .
CCOC(=O)c1c(C)oc2c1c(C(c1cccnc1)N1CCOCC1)c(O)c1ccccc12 (stereo not given) | 10.7 | 78.7* | 1.4 | 1.8 | i | 0.6
Cc1nc(N/N=C\c2ccc3c(c2)OCO3)sc1C | -84.5 | 20.1 | -1.1 | -11.3 | i | -5.1
CSc1ccccc1NC(=O)c1noc2c1CCC2 | 28.7 | 31.7 | 37.4 | 90.4* | + | 15.6
O=C(O)c1ccc(NC2=C(Cl)C(=O)c3ccccc3C2=O)cc1 | 47.0* | 58.5 | 6.0 | -3.5 | i | -1.7
CCOC(=O)/C(=N\Nc1ccc(OC)cc1)c1csc(Nc2ccccc2)n1 | 11.9 | 89.9* | -4.0 | -4.9 | i | -7.6
COc1ccccc1CN(Cc1cc2cc3c(cc2[nH]c1=O)OCCO3)Cc1nnnn1Cc1ccco1 | 6.8 | 0.1 | 2.1 | 58.2* | + | 9.2
COc1ccccc1/C=C/C=c1\sc2nc(=O)c(Cc3ccccc3)nn2c1=O | -23.3 | 27.4 | 4.6 | 65.3* | + | 5.8
COc1ccc(-n2c(C)cc(C(=O)CSc3nn4c(=O)c(C(C)(C)C)nnc4s3)c2C)cc1 | -45.9 | 94.0* | -4.5 | 6.1 | i | -9.4
CCCCn1c(N)c(N(CC)C(=O)c2ccc(N3CCCC3=O)cc2)c(=O)[nH]c1=O | -27.6 | . | 18.7 | . | . | -1.2
CCOC(=O)C1(Cc2ccccc2)CCCN(CCCn2cccn2)C1 (stereo not given) | -5.6 | 64.2* | -1.0 | 5.0 | i | -9.0
O=C(O)C(=O)/C(=C\c1ccccc1)c1ccc2ccccc2n1 | 29.3 | 10.8 | -3.2 | -6.3 | i | -3.8
N#Cc1c(-c2ccco2)cc(-c2cccnc2)nc1N | -12.7 | -2.2 | 19.2 | 95.9* | + | 30.5
CC(=O)N1CC2(CC(c3ccccc3F)=NO2)CN1c1ccc(Cl)cc1 (stereo not given) | -10.1 | . | . | . | . | .
Cc1ccc2cc3c(N)c(C(=O)Nc4c(C)[nH]c(=O)[nH]c4=O)sc3nc2c1 | -1.1 | 16.0 | -4.0 | 5.2 | + | -11.9
COc1cccc(OCc2nnc(SCC(=O)NCc3ccco3)n2C)c1 | -16.6 | 8.0 | 4.6 | 0.3 | i | -1.7
CC(C)NC[C@H](O)COc1ccc(CC(N)=O)cc1 | -0.5 | . | -1.0 | . | . | -6.6
COc1cccc(NC(=O)N2CCCC2C(=O)Nc2cc(C)ccc2OC)c1 (stereo not given) | -5.8 | 2.2 | -3.6 | 1.4 | i | -9.1

Bioassay records deposited in PubChem BioAssay by Sanford-Burnham Center for Chemical Genomics.
